Activity calls are given as the source filed them. Unless noted, calls come from the whole dose curve; as a rule, active = well fitted curve in the direction sought with a large enough effect in the repeat runs; inconclusive = weak or mixed curves; inactive = no such curve, though single readings can be large; an effect the other way counts as inactive or inconclusive.
Assays:
[1] = qHTS assay for small molecule agonists of the p53 signaling pathway - cell viability (AID 651633; calls by dose curve; note: nearly all actives have a fitted effect of over 30% in size; note: potency is the fitted concentration of half-maximal effect)
In short: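 p53RE-bla cells were treated with compound for 16 hours at 37 C. Cytotoxicity was then measured as CellTiter-Glo luminescence after 30 min at room temperature.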

[2] = qHTS assay for small molecule disruptors of the mitochondrial membrane potential - cell viability (AID 720634; calls by dose curve; note: nearly all actives have a fitted effect of over 20% in size; note: potency is the fitted concentration of half-maximal effect)
In short: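 Same-well counter-screen: following the MMP dye addition, CellTiter-Glo was added to 1 hr compound-treated HepG2 cells and luminescence read after 30 min at room temperature.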

[3] = qHTS assay to test for compound auto fluorescence at 590 nm (red) in HepG2 cells (AID 720674)
In short: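 Fluorescence at 590 nm emission following 540 nm excitation was recorded from HepG2 wells one hour after compound transfer, with DMSO-only wells as vehicle and Rose Bengal sodium equivalency as the scale.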

[4] = qHTS assay to test for compound auto fluorescence at 460 nm (blue) in HEK293 cells (AID 720678)
In short: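 After cell attachment (4-5 hr, 37C), compounds were pinned onto HEK293 monolayers in 10% dialyzed FBS medium. The blue channel (405/460 nm) was read following overnight culture. Equivalency was calculated against triamterene.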

[5] = qHTS assay to test for compound auto fluorescence at 590 nm (red) in HEK293 cell free culture (AID 720683)
In short: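 Cell-free wells of DMEM with 10% FBS received compound, and intrinsic fluorescence was read at excitation/emission 540/590 nm. Values expressed as equivalence to Rose Bengal sodium.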

[6] = biological target: Glucocorticoid receptor (Homo sapiens) (UniProt P04150); experiment: qHTS assay to identify small molecule agonists of the glucocorticoid receptor (GR) signaling pathway (AID 720691; active = well fitted activation curve with a large enough effect in the signal ratio in the repeat runs, not every such curve was filed as active; inconclusive = weak or mixed curves, or effect the other way; inactive = no such curve, though single readings can be large or run the other way; the % refers to the signal ratio)
In short: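 A HeLa cervical cancer line expressing GR and a glucocorticoid response element-driven beta-lactamase gene is treated with compounds for 18 h; LiveBLAzer B/G FRET substrate is then applied and fluorescence read.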

[7] = qHTS assay to identify small molecule antagonists of the glucocorticoid receptor (GR) signaling pathway - cell viability counter screen (AID 720693); note: nearly all actives have a fitted effect of over 55% in size; note: potency is the fitted concentration of half-maximal effect
[8] = qHTS assay for identifying genotoxic compounds that show differential cytotoxicity against isogenic chicken DT40 cell lines with known DNA damage response pathways - wild type cell line (AID 743012); note: nearly all actives have a fitted effect of over 60% in size; note: potency is the fitted concentration of half-maximal effect
In short: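 300 wt DT40 cells/well; cpd (DMSO) pintool-transferred after ~0.5 h at 37 C/5% CO2; 40 h incubation; CellTiter-Glo added, 30 min RT; luminescence read.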

[9] = qHTS assay for identifying genotoxic compounds that show differential cytotoxicity against isogenic chicken DT40 cell lines with known DNA damage response pathways - Rev3 mutant cell line (AID 743014); note: nearly all actives have a fitted effect of over 55% in size; note: potency is the fitted concentration of half-maximal effect
[10] = biological target: Estrogen receptor (Homo sapiens) (UniProt P03372); experiment: qHTS assay to identify small molecule agonists of the estrogen receptor alpha (ER-alpha) signaling pathway (AID 743075; calls by dose curve;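 note: HEK293 GripTite cells with ER-alpha and UAS-driven beta-lactamase reporter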; note: potency is the fitted concentration of half-maximal effect)
[11] = qHTS assay to identify small molecule phospholipidosis (PLD) inducers (AID 1259344; active = well fitted curve in the direction sought with a large enough effect; inconclusive = small, poorly fitted or top-dose-only effect, or another doubt; inactive = no such curve, though single readings can be large; an effect the other way counts as inactive or inconclusive)
In short: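 Read-out is LipidTOX Red fluorescence (ex 595/em 615) imaged in HepG2 cells after 24 h compound exposure at 37 C, with Hoechst nuclear counterstain (ex 352/em 461) allowing per-cell normalisation.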

[12] = qHTS assay for small molecule disruptors of the mitochondrial membrane potential (AID 720635); note: potency is the fitted concentration of half-maximal effect
In short: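 HepG2 cells exposed to compound 1 hr at 37C, then Mito-MPS dye 30 min. Ratio read of aggregate (540/590 nm) versus monomer (490/535 nm) fluorescence.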

[13] = qHTS assay to identify small molecule antagonists of the androgen receptor (AR) signaling pathway - cell viability counter screen (AID 743033; note: nearly all actives have a fitted effect of over 45% in size; note: potency is the fitted concentration of half-maximal effect)
[14] = biological target: Estrogen receptor (Homo sapiens) (UniProt P03372); experiment: qHTS assay to identify small molecule agonists of the estrogen receptor alpha (ER-alpha) signaling pathway using the BG1 cell line (AID 743079); note: nearly all actives have a fitted effect of over 20% in size
[15] = qHTS assay to identify small molecule antagonists of the estrogen receptor alpha (ER-alpha) signaling pathway using the BG1 cell line (AID 743080; calls by dose curve;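 note: BG1 cells stimulated with 17beta-estradiol alongside compound; nearly all actives have a fitted effect of over 25% in size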; note: potency is the fitted concentration of half-maximal effect)
In short: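 Seeding, 24 h rest, compound transfer from DMSO, 17beta-estradiol addition, 21.5 h incubation, CellTiter-Fluor (30 min, 37 C), then ONE-Glo (30 min, room temperature): this sequence was run on BG1-Luc-4E2 reporter cells.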

[16] = qHTS assay to identify small molecule antagonists of the estrogen receptor alpha (ER-alpha) signaling pathway using the BG1 cell line - cell viability counter screen (AID 743081);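 note: compound given together with 17beta-estradiol as the ER stimulus; nearly all actives have a fitted effect of over 45% in size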; note: potency is the fitted concentration of half-maximal effect
[17] = qHTS assay for small molecule agonists of the p53 signaling pathway (AID 651631; calls by dose curve; note: nearly all actives have a fitted effect of over 15% in size; note: potency is the fitted concentration of half-maximal effect)
In short: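 Agonist mode screen using a stably integrated beta-lactamase gene under p53 response elements in HCT-116 cells. Compound exposure lasts 16 h at 37 °C; fluorescence intensity is measured following 2 h FRET substrate loading.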

[18] = qHTS assay to identify small molecule antagonists of the androgen receptor (AR) signaling pathway using the MDA cell line - cell viability counter screen (AID 743041; note: nearly all actives have a fitted effect of over 45% in size; note: potency is the fitted concentration of half-maximal effect)
In short: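 Cytotoxicity counter screen: MDA-kb2 AR-luc cells, compound + R1881, 16 h, 37C, 0% CO2; CellTiter-Fluor added at 15.5 h, fluorescence read after 30 min.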

[19] = biological target: Peroxisome proliferator-activated receptor gamma (Homo sapiens) (UniProt P37231); experiment: qHTS assay to identify small molecule agonists of the peroxisome proliferator-activated receptor gamma (PPARg) signaling pathway (AID 743094; active = well fitted activation curve with a large enough effect in the signal ratio in the repeat runs, not every such curve was filed as active; inconclusive = weak or mixed curves, or effect the other way; inactive = no such curve, though single readings can be large or run the other way; the % refers to the signal ratio; note: potency is the fitted concentration of half-maximal effect)
In short: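 Cell-based bla reporter, HEK293H background, PPARg-driven UAS. Pre-incubation 5 h, 37C, 5% CO2. Compound 17 h, 37C. Substrate 1 h RT; fluorescence.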

[20] = biological target: Estrogen receptor (Homo sapiens) (UniProt P03372); experiment: qHTS assay to identify small molecule antagonists of the estrogen receptor alpha (ER-alpha) signaling pathway (AID 743069; active = well fitted curve in the direction sought with a large enough effect in the signal ratio in the repeat runs, not every such curve was filed as active; inconclusive = weak or mixed curves, or effect the other way; inactive = no such curve, though single readings can be large or run the other way; the % refers to the signal ratio; note: potency is the fitted concentration of half-maximal effect)
In short: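 Beta-lactamase FRET fluorescence is read after 2 hr at room temperature with LiveBLAzer B/G substrate. Before that, ER-alpha-bla HEK293 cells sit 4 hr after plating, then receive compound plus 17beta-estradiol and incubate 18 hr at 37C.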
% is set by controls: 0 for no effect and ±100 for the full control effect.

Chain of Peroxisome proliferator-activated receptor gamma (Homo sapiens) (P37231 whole entry, looked up): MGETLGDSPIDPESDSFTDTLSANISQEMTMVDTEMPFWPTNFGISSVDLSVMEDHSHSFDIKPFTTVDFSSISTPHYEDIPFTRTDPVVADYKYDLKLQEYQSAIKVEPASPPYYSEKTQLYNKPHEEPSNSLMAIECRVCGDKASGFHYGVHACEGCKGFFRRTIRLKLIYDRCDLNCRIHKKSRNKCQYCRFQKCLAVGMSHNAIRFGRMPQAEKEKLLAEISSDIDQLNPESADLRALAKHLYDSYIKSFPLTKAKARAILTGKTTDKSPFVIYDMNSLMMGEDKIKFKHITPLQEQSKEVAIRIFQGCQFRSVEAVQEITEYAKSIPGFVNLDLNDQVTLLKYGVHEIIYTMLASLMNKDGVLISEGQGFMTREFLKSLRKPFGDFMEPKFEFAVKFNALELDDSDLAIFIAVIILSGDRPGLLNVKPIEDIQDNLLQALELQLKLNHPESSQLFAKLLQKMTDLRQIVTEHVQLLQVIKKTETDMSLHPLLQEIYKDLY
Chain of Estrogen receptor (Homo sapiens) (P03372 whole entry, looked up): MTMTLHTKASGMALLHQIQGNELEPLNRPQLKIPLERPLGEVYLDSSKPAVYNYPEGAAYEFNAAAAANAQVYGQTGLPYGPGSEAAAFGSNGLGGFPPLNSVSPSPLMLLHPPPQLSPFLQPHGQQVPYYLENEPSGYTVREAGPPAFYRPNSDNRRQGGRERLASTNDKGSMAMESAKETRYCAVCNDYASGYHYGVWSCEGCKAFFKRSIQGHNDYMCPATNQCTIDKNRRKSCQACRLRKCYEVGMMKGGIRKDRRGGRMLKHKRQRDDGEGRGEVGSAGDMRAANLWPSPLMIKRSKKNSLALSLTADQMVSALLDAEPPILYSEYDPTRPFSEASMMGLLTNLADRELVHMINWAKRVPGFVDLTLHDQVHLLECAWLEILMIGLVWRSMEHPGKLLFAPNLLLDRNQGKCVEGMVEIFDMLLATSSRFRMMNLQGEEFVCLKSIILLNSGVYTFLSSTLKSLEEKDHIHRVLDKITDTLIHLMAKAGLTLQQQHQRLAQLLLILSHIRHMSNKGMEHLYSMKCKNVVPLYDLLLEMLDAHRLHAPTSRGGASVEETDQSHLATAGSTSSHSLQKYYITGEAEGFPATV
Chain of Glucocorticoid receptor (Homo sapiens) (P04150 whole entry, looked up): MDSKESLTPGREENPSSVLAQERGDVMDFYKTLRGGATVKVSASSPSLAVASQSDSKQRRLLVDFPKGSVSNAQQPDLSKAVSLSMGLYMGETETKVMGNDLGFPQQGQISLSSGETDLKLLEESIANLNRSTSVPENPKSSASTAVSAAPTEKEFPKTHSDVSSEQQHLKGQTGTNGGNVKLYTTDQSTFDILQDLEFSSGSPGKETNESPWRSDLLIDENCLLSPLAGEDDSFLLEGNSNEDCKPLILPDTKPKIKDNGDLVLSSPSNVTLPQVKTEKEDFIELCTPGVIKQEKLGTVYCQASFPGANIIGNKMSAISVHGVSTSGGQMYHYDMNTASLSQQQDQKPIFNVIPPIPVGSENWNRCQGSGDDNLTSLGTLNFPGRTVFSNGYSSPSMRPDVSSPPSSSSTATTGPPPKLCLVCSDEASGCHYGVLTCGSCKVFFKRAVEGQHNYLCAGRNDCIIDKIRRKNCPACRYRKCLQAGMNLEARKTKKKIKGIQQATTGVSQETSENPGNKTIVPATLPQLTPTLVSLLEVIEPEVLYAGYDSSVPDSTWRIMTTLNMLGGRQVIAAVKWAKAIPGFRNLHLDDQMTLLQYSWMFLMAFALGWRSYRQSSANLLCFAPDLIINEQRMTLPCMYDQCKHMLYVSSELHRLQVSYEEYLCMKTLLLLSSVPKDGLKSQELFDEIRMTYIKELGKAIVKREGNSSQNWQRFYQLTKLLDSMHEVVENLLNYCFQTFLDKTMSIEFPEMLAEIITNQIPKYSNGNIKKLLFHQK

O=C1C=C2C=C[C@@H]3C[C@@]2(O1)[C@H]1CCCCN31
active: Potency [8] 7.5 µM | Potency [9] 10.6 µM
inactive: Potency [1] | Potency [2] | outcome [3] | Potency [4] | outcome [5] | Potency [6] | Potency [7] | Potency [10] | Potency [11]

c1ccc(C2(N3CCCC3)CCCCC2)cc1
inactive: Potency [2] | outcome [3] | Potency [4] | outcome [5] | Potency [6] | Potency [13] | Potency [10] | Potency [14] | Potency [15] | Potency [16] | Potency [11]
active: Potency [1] 26.6 µM | Potency [12] 19.7 µM | Potency [7] 26.8 µM | Potency [9] 8.41 µM

[H+].[H+].[Hg+2].[O-]B([O-])[O-].[c-]1ccccc1
active: Potency [17] 1.33 µM | Potency [1] 0.668 µM | Potency [2] 13.3 µM | Potency [12] 13.9 µM | Potency [7] 2.68 µM | Potency [8] 0.266 µM | Potency [13] 9.52 µM | Potency [18] 13.3 µM | Potency [10] 30.1 µM [inconclusive] | Potency [16] 5.31 µM | Potency [19] 19 µM
inactive: outcome [3] | Potency [4] | outcome [5] | Potency [11]

CN[C@]1(c2ccccc2Cl)CCCCC1=O
inactive: Potency [17] | Potency [1] | Potency [12] | outcome [3] | Potency [4] | outcome [5] | Potency [6] | Potency [7] | Potency [8] | Potency [9] | Potency [13] | Potency [18] | Potency [20] | Potency [10] | Potency [14] | Potency [15] | Potency [16] | Potency [19] | Potency [11]

Cc1nnc2n1-c1ccc(Cl)cc1C(c1ccccc1)=NC2
inactive: Potency [17] | Potency [1] | Potency [2] | outcome [3] | Potency [6] | Potency [7] | Potency [8] | Potency [13] | Potency [18] | Potency [10] | Potency [16] | Potency [11]
active: Potency [20] 21.3 µM [inconclusive] | Potency [15] 11.9 µM

CC(N)Cc1ccc2c(c1)OCO2 (stereo not given)
inactive: Potency [17] | Potency [1] | Potency [12] | Potency [4] | outcome [5] | Potency [6] | Potency [8] | Potency [18] | Potency [10] | Potency [14] | Potency [15] | Potency [16] | Potency [19] | PLD induction [11] -3.76% [at 1.53 µM]

C=CCC1([C@@H](C)CCC)C(=O)NC(=O)NC1=O
inactive: Potency [17] | Potency [2] | Potency [12] | outcome [3] | Potency [4] | outcome [5] | Potency [6] | Potency [7] | Potency [13] | Potency [18] | Potency [20] | Potency [10] | Potency [14] | Potency [15] | Potency [16] | Potency [19] | Potency [11]
